Measurements from PubChem BioAssay (Tox21).
Inconclusive results are not listed. Calls of active or inactive are those of the source. Unless noted, calls follow the shape of the dose curve; as a rule, active = well fitted curve in the direction sought with a large enough effect in the repeat runs; inconclusive = weak or mixed curves; inactive = no such curve, though single readings can be large; an effect the other way counts as inactive or inconclusive.

Legend:
[1] = A CellTox Green Cytotoxicity Assay to monitor cytotoxicity in HEK293 cells - 8 hour (AID 1224884); also: nearly all actives have a fitted effect of over 35% in size
Outline: (§1)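 Seeding of HEK293 cells together with cytotoxicity dye preceded a 5 h incubation at 37 C/5% CO2. Test compounds in DMSO were then added and fluorescence monitored across 40 h.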

[2] = qHTS RealTime-Glo MT Cell Viability Assay in HepG2 cells - 16 hour (AID 1224885); also: nearly all actives have a fitted effect of over 50% in size
Outline: (§2)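 Cell number in HepG2 cultures estimated from NanoLuc luminescence generated by metabolic reduction of a prosubstrate by living cells. The homogeneous, nonlytic format allowed repeated reads at 0, 8, 16, 24, 32 and 40 h of compound exposure.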

[3] = qHTS RealTime-Glo MT Cell Viability Assay in HEK293 cells - 8 hour (AID 1224887); also: top concentration of the series differs between compounds; nearly all actives have a fitted effect of over 50% in size
Outline: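 Tox21 screen in HEK293 using RealTime-Glo MT chemistry, with cells and reagent co-dispensed. Luminescence proportional to viable cell number was captured at intervals during 40 h compound exposure at 37 C.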

[4] = qHTS RealTime-Glo MT Cell Viability Assay in HepG2 cells - 0 hour (AID 1224889); also: nearly all actives have a fitted effect of over 50% in size
Outline: as §2

[5] = A CellTox Green Cytotoxicity Assay to monitor cytotoxicity in HepG2 cells - 8 hour (AID 1224890); also: nearly all actives have a fitted effect of over 45% in size
Outline: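 Nonlytic assay: viable cells exclude the dye, so fluorescence scales with cell death. HepG2 at 600 cells/well, compounds added after 5 h, signal read across 40 h.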

[6] = qHTS assay to identify small molecule antagonists of the estrogen receptor alpha (ER-alpha) signaling pathway using the BG1 cell line in the presence of 0.1 nM 17-beta-estradiol - cell viability counter screen (AID 1259241); also: nearly all actives have a fitted effect of over 40% in size; also: potency is read from the fitted curve at half-maximal effect
Outline: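 Cells were plated and left 24 hr, compounds in DMSO were pinned in, 17beta-estradiol was added to 0.1 nM final, and after 22 hr CellTiter-Fluor reagent was added for 30 min before fluorescence was read.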

[7] = qHTS assay to identify small molecule antagonists of the androgen receptor (AR) signaling pathway using the MDA cell line in the presence of 0.5 nM R1881 - cell viability counter screen (AID 1259242); also: nearly all actives have a fitted effect of over 45% in size; also: potency is read from the fitted curve at half-maximal effect
Outline: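 R1881 at 0.5 nM final stimulated MDA-kb2 cells during 16 hr compound treatment at 37C. Cytotoxicity read: CellTiter-Fluor fluorescence after 30 min.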

[8] = molecular target: Estrogen receptor (Homo sapiens) (UniProt P03372); assay: qHTS assay to identify small molecule antagonists of the estrogen receptor alpha (ER-alpha) signaling pathway using the BG1 cell line in the presence of 0.1 nM 17-beta-estradiol (AID 1259244); also: nearly all actives have a fitted effect of over 50% in size; also: potency is read from the fitted curve at half-maximal effect
Chain of Estrogen receptor (Homo sapiens) (P03372 whole entry, looked up): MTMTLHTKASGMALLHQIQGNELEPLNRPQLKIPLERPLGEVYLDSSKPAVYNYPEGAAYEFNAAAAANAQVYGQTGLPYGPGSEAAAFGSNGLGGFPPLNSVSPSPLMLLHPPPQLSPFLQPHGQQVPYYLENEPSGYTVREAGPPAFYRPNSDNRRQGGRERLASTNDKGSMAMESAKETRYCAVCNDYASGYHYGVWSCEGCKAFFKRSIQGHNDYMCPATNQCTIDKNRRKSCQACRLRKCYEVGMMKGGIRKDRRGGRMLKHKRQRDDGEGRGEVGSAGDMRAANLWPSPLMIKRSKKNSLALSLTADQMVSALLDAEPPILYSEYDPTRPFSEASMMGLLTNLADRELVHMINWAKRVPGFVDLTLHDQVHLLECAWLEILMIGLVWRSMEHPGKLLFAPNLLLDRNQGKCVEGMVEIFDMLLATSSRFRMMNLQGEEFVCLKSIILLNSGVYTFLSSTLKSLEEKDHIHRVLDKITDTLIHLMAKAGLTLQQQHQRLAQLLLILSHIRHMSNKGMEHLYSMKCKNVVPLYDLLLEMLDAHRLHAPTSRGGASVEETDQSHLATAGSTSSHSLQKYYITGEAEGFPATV
Outline: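 VM7Luc4E2; 4xERE-luciferase; 0.1 nM E2 final; 22 h co-incubation, 37C; ONE-Glo luminescence after 30 min at room temperature.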

[9] = qHTS assay to identify small molecule HDAC inhibitors - cell viability counter screen (AID 1259365); also: nearly all actives have a fitted effect of over 50% in size; also: potency is read from the fitted curve at half-maximal effect
Outline: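 Counter screen in wild-type HCT-116 cells: compounds dissolved in DMSO are pin-transferred onto overnight-plated cells and left 2hr at 37C. ATP-based CellTiter-Glo luminescence then measures viable cells.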

[10] = qHTS assay to identify small molecule agonists of the sonic hedgehog signaling (Shh) pathway - cell viability counter screen (AID 1259366); also: nearly all actives have a fitted effect of over 50% in size; also: potency is read from the fitted curve at half-maximal effect
Outline: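 Cells are plated at 2,000 per well and left 4hr at 37C, 5% CO2 before compound addition. After 23hr of treatment, CellTiter-Fluor reagent is added for 1hr at 37C and fluorescence is measured.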

[11] = qHTS assay to identify small molecule antagonists of the sonic hedgehog signaling (Shh) pathway - cell viability counter screen (AID 1259367); also: nearly all actives have a fitted effect of over 55% in size; also: potency is read from the fitted curve at half-maximal effect
Outline: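 Seed 3T3 Gli1-Luc cells at 2,000 per well; incubate 4 hr; add compound in DMSO, then conditioned medium; incubate at 37C with 5% CO2; add CellTiter-Fluor after 23 hr; read fluorescence 1 hr later.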

[12] = qHTS assay to identify small molecule agonists of the sonic hedgehog signaling (Shh) pathway (AID 1259368; calls by dose curve;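 also: NIH/3T3-derived 3T3Gli1-Luc cells carrying a stable Gli1-driven firefly luciferase reporter; series mostly up to about 92 µM; nearly all actives have a fitted effect of over 15% in size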)
Outline: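 Mouse fibroblast (NIH/3T3) reporter cells with stably integrated Gli1-Luc were treated 24 hr with compound; firefly luciferase luminescence served as the read-out.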

[13] = molecular target: Estrogen receptor beta (Homo sapiens) (UniProt Q92731); assay: qHTS assay to identify small molecule agonists of the estrogen receptor beta (ER-beta) signaling pathway (AID 1259377; active = well fitted activation curve with a large enough effect in the signal ratio in the repeat runs, not every such curve was filed as active; the % refers to the signal ratio)
Chain of Estrogen receptor beta (Homo sapiens) (Q92731 whole entry, looked up, the tested form may be a part): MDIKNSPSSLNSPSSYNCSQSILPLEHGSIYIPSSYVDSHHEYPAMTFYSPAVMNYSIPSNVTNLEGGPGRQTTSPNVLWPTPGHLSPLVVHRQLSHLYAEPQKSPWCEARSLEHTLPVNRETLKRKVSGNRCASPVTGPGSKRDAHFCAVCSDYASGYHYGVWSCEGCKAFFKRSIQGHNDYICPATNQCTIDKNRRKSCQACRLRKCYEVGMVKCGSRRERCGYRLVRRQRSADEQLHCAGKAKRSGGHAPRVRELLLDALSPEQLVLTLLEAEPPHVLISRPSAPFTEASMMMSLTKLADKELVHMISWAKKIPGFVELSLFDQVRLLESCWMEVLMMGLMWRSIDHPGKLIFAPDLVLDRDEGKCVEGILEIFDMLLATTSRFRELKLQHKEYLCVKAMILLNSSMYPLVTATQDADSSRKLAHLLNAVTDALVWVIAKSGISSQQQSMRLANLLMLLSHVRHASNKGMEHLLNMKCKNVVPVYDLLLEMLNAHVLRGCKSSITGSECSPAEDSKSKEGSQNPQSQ
Outline: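 Agonist mode cell assay in GripTite HEK293T cells expressing an ER-beta fusion that drives beta-lactamase from an Upstream Activator Sequence; 16 hr compound exposure at 37C, then 2 h LiveBLAzer B/G FRET substrate at room temperature, fluorescence read-out.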

[14] = molecular target: Estrogen receptor beta (Homo sapiens) (UniProt Q92731); assay: qHTS assay to identify small molecule antagonists of the estrogen receptor beta (ER-beta) signaling pathway (AID 1259378; active = well fitted inhibition curve with a large enough effect in the signal ratio in the repeat runs, not every such curve was filed as active; the % refers to the signal ratio)
Outline: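 ER-beta-UAS-bla HEK293T cells in 2% charcoal-stripped FBS medium treated with compound plus 1nM final 17-beta-estradiol for 16 hr at 37C. Beta-lactamase reporter read by FRET substrate fluorescence after 2 hours at room temperature.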

[15] = A CellTox Green Cytotoxicity Assay to monitor cytotoxicity in HEK293 cells - 16 hour (AID 1224888); also: nearly all actives have a fitted effect of over 35% in size
Outline: as §1

[16] = qHTS assay to identify small molecule antagonists of the sonic hedgehog signaling (Shh) pathway (AID 1259369; calls by dose curve; also: nearly all actives have a fitted effect of over 45% in size; also: potency is read from the fitted curve at half-maximal effect)
Outline: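 Conditioned medium drives Shh signalling in 3T3Gli1-Luc cells; compounds in DMSO co-applied, 24hr at 37 C, then luciferase luminescence.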

[17] = qHTS RealTime-Glo MT Cell Viability Assay in HEK293 cells - 24 hour (AID 1224886)
Outline: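 Homogeneous bioluminescent viability format in HEK293 cells (600 cells/well). Following 5 h at 37 C/5% CO2, 23 nL compound was pintooled; the signal was measured repeatedly during 40 h incubation.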

[18] = molecular target: Androgen receptor (Homo sapiens) (UniProt P10275); assay: qHTS assay to identify small molecule antagonists of the androgen receptor (AR) signaling pathway using the MDA cell line in the presence of 0.5 nM R1881 (AID 1259243); also: nearly all actives have a fitted effect of over 50% in size; also: potency is read from the fitted curve at half-maximal effect
Chain of Androgen receptor (Homo sapiens) (P10275 whole entry, looked up): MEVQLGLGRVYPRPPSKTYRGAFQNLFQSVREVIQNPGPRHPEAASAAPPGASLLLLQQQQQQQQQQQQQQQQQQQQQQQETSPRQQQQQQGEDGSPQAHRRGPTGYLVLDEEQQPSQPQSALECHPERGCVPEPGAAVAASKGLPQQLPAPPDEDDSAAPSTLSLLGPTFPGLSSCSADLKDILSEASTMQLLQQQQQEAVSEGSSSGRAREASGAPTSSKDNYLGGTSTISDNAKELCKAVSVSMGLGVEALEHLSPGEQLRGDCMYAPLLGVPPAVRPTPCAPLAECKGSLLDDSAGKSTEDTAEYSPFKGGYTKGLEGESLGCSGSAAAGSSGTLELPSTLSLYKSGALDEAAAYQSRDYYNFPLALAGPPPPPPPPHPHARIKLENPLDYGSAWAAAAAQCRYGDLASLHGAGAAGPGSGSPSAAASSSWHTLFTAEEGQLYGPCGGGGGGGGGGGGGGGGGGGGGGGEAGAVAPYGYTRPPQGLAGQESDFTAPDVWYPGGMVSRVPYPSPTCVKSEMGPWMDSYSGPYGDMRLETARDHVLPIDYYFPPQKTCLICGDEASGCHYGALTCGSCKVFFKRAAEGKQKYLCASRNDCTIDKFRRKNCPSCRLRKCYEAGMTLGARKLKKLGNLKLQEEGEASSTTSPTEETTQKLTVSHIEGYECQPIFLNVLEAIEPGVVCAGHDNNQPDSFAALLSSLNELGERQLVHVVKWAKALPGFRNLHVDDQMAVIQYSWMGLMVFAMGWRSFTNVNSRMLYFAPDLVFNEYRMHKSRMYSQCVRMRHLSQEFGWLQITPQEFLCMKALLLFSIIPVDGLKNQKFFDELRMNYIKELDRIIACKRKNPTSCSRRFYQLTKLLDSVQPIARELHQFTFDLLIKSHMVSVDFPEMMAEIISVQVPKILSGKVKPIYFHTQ
Outline: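 We exposed MDA-kb2 cells to compounds under 0.5 nM R1881 stimulation for 16 hr at 37C and quantified MMTV-driven luciferase by luminescence.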

[19] = qHTS assay to identify small molecule phospholipidosis (PLD) inducers (AID 1259344; active = well fitted curve in the direction sought with a large enough effect; an effect the other way counts as inactive or inconclusive)
Outline: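 Quantitative HTS in HepG2: compound plus LipidTOX Red dye for 24 h, paraformaldehyde fixation with Hoechst 33342, widefield high-content imaging; amiodarone as positive and DMSO as negative control.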

[20] = qHTS assay to identify small molecule HDAC inhibitors (AID 1259364);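 also: wild-type HCT-116 cells with endogenous class I/II HDAC activity; top concentration of the series differs between compounds; nearly all actives have a fitted effect of over 45% in size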
Outline: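 Relative class I and II HDAC activity is taken from the luminogenic signal in HCT-116 cells, with compound exposure 2 hr and reagent development 30 min at room temperature.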

Measured: Potency

CCNc1nc(NC(C)(C)C)nc(OC)n1
inactive: [1] | [2] | [3] | [4] | [5] | [6] | [7] | [8] | [9] | [10] | [11] | [12] | [13] | [14]

Oc1cccc2c(O)cccc12
inactive: [1] | [2] | [3] | [15] | [4] | [5] | [7] | [9] | [12]
active: [6] 68.6 µM | [8] 54.5 µM | [11] 30.6 µM | [16] 10.9 µM

CCCCCCCCCCCCCCCCC(C(=O)O)C(O)(CC(=O)O)C(=O)O (stereo unspecified)
inactive: [1] | [17] | [3] | [15] | [4] | [5] | [6] | [7] | [18] | [8] | [19] | [20] | [9] | [10] | [11] | [12] | [16] | [13] | [14]

CCSCC
inactive: [1] | [2] | [17] | [3] | [4] | [5] | [7] | [20] | [9] | [12]
active: [11] 57.6 µM | [16] 18.2 µM

c1ccc2occc2c1
inactive: [1] | [2] | [17] | [4] | [5] | [6] | [7] | [19] | [20] | [9] | [10] | [11] | [12]
active: [8] 68.6 µM

CCOC(=O)C1=NN(c2ccc(Cl)cc2Cl)C(C)(C(=O)OCC)C1 (stereo unspecified)
inactive: [1] | [2] | [15] | [4] | [5] | [6] | [7] | [20] | [9] | [10] | [11] | [12]
active: [18] 30.6 µM

ClC(c1ccccc1)(c1ccccc1)c1ccccc1
inactive: [1] | [17] | [3] | [15] | [4] | [5] | [6] | [7] | [20] | [9] | [10] | [11] | [12] | [16]

COc1ccc(OC)c(N=Nc2c(O)ccc3ccccc23)c1
inactive: [1] | [15] | [4] | [5] | [12] | [13] | [14]
active: [6] 9.69 µM | [7] 24.3 µM | [9] 24.3 µM | [10] 13.7 µM | [11] 13.7 µM
